Measurements taken from PubChem BioAssay (NCI).
About 79,000 compounds went through this panel and 15% of them were active in at least one assay; those are over-represented in the sample as a whole. A number with no mark means an inactive call. Active and inactive are the calls of the source. Rule as the data show it: active = growth inhibition above about 70%; inactive = the rest. Where a SMILES comes first, the peptide text is derived from it. The star is where a group is joined. Cbz = O=C(OCc1ccccc1)*; Boc = CC(C)(C)OC(=O)*; OSu = O=C1CCC(=O)N1O*; Bn = c1ccc(C*)cc1

Test: NCI Yeast Anticancer Drug Screen. Data for the rad50 strain (AID 155);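 also: 0% = growth of vehicle-only cultures of the same strain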
Conditions: S. cerevisiae rad50 strain growth inhibition; at 50.0 µM; hits give high values
In short: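 Relative growth inhibition (compound vs vehicle) was measured in yeast with a defined repair-gene alteration.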
In the case of `O=C1NCCc2c1sc1ccccc21`, the growth inhibition is reported as -9.95%.
In the case of `O=C(/C=C/c1ccccc1)Nc1ccccc1C(F)(F)F`, the growth inhibition is reported as 4.45%.
`CC(=O)Nc1ccccc1Cc1nc2ccccc2c(=O)[nH]1` showed a growth inhibition of 15.7%.
`O=CN1CCN(c2ccc3ccc(=O)[nH]c3n2)CC1` showed a growth inhibition of -4.45%.
Work on `COc1ccc(C(CC(=O)c2ccccc2)SCCN2CCOCC2)cc1` (stereo not given) yielded a growth inhibition of 4.25%.
Work on `CCn1c(=O)c2c3ccc(OC(C)=O)cc3[nH]c2c2ccc(OC(C)=O)cc21` yielded a growth inhibition of -17.9%.
`CC(C)(C)OC(=O)NC(Cc1ccc(OCc2ccccc2)cc1)C(=O)NC(CCCCNC(=O)OCc1ccccc1)C(=O)NC(CCCCNC(=O)OCc1ccccc1)C(=O)ON1C(=O)CCC1=O` (stereo not given) (Boc-Tyr(Bn)-Lys(Cbz)-Lys(Cbz)-OSu; configuration not given here) showed a growth inhibition of -1.85%.
With `COc1cc(C(=O)O)c(I)c(OC)c1OC` the growth inhibition was -10.9%.
For `CCOC(=O)Cn1cnc2sc3c(c2c1=O)CCCC3`, the growth inhibition was 13.4%.
In the case of `O=C1NC(=O)C(c2ccc(Cl)c(Cl)c2)N1` (stereo not given), the growth inhibition is reported as 11.2%.
`CC1(C)OC2OC(CI)C3OC(C)(C)OC3C2O1` (stereo not given) showed a growth inhibition of 5.7%.
For `CCCCCCCCCCCCCCCCCCNC(=O)Nc1ccc(OC)cc1OC`, the growth inhibition was 15.4%.
Molecule `CC(C)CCCC(C)C1CCC2C3CC=C4CC(OC(=O)c5ccncc5)CCC4(C)C3CCC12C` (stereo not given) has a growth inhibition of 3.2%.
In the case of `Cc1cc2c(C)nn(Cc3ccccc3)c2c(C(=O)O)c1C`, the growth inhibition is reported as 10.6%.
With `COc1cc(CC2c3cccc(Oc4ccc(C)cc4)c3CCN2C)ccc1Oc1ccc(C)cc1` (stereo not given) the growth inhibition was 98% (active).
Work on `O=C(CCC/C(CC(=O)c1ccc(Cl)cc1)=N\NC(=O)c1cc2ccccc2cc1O)Nc1cccc([N+](=O)[O-])c1` yielded a growth inhibition of 52%.
Molecule `CCC(C(=O)OC)C1CCCCC1` (stereo not given) has a growth inhibition of 24.8%.
For `COc1ccc(OC)c(N=Cc2cccs2)c1`, the growth inhibition was 14.6%.
With `CO[C@H]1C[C@H]2[C@@H]3CCC4=CC(=O)CC[C@]4(C)[C@H]3CC[C@]2(C)[C@@]1(O)C(=O)CO` the growth inhibition was -7.35%.
In the case of `N#C/C(=C\c1cccc(Cl)c1)C(=O)c1ccccc1`, the growth inhibition is reported as 1.1%.
`Cc1ncc([N+](=O)[O-])n1CCSC(N)=O` gave a growth inhibition of -6.75%.
Work on `CC(=O)c1cc2c(cc1C)C(C)=C(C)C2(C)C` yielded a growth inhibition of -3.1%.
With `OCCCC1CCN(CCO)CC1` the growth inhibition was -22.2%.
`CC1c2c(ccc3c2CCC=C3)CCC1CC1=CCCc2ccc3ccccc3c21` (stereo not given) showed a growth inhibition of 6.7%.
`O=S1(=O)CC2C3CC(Oc4ccccc4)C(C3)C2C1` (stereo not given) gave a growth inhibition of -9.85%.
Molecule `C1CCC(NCSC2=NCCS2)CC1` has a growth inhibition of 36.5%.
Work on `Cc1cc(C)c(Br)c(C)c1C` yielded a growth inhibition of -17.4%.
For `Cc1ccc(-c2cc(=O)c3cc(C)c(C)c(C(=O)O)c3o2)cc1N`, the growth inhibition was -8.6%.
In the case of `COC1OC(COS(=O)(=O)c2ccc(C)cc2)C(N(C)C(C)=O)C1OS(=O)(=O)c1ccc(C)cc1` (stereo not given), the growth inhibition is reported as 8.65%.
`CNC(=O)c1ccccc1N` gave a growth inhibition of 1.75%.
`CCOC(=O)N/N=C(/OCC)c1ccccc1` gave a growth inhibition of 9.75%.
With `CC1=CC(=O)C(=O)c2ccccc21` the growth inhibition was -34.9%.
`CC(C)(C)c1onc2c1C(=O)c1ccccc1-2` showed a growth inhibition of -3.7%.
With `COC12CC3C4CCC5CC(O)CCC5(C)C4CCC3(C)C1C(C)C1(CCC(C)CO1)O2` (stereo not given) the growth inhibition was 33.6%.
In the case of `CN1C(c2ccccc2)NC(=O)C12CCN(CCCC(=O)c1ccccc1)CC2` (stereo not given), the growth inhibition is reported as 63.5%.
`CC(C)C1=C(Cc2ccccc2)C(=O)O/C1=C\c1ccc(O)c(Cl)c1` showed a growth inhibition of 2.8%.
`CC12C(=O)NC(c3ccccc3)(c3ccccc31)C1C(=O)N(C(N)=O)C(=O)C12` (stereo not given) showed a growth inhibition of 13.9%.
With `CCOC(=O)c1cnc(SC)nc1N` the growth inhibition was 9.25%.
Molecule `C/C(=N\NC(=O)CCCCC(=O)N/N=C(\C)c1ccc(C)cc1)c1ccc(C)cc1` has a growth inhibition of -3.65%.
With `O=[N+]([O-])c1ccc(N/N=C/c2ccc(CO)cc2)c([N+](=O)[O-])c1` the growth inhibition was 4%.

Test: NCI Yeast Anticancer Drug Screen. Data for the mec2-1 strain (AID 157)
Conditions: S. cerevisiae mec2-1 strain, at 50.0 µM, hits give high values
In short: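 Readout is yeast growth inhibition, normalised to vehicle-treated controls, in the mec2-1 strain exposed to compound.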
In the case of `O=C1NCCc2c1sc1ccccc21`, the growth inhibition is reported as 2.45%.
In the case of `O=C(/C=C/c1ccccc1)Nc1ccccc1C(F)(F)F`, the growth inhibition is reported as 9.05%.
In the case of `CC(=O)Nc1ccccc1Cc1nc2ccccc2c(=O)[nH]1`, the growth inhibition is reported as 12.6%.
In the case of `O=CN1CCN(c2ccc3ccc(=O)[nH]c3n2)CC1`, the growth inhibition is reported as -24.2%.
Work on `COc1ccc(C(CC(=O)c2ccccc2)SCCN2CCOCC2)cc1` (stereo not given) yielded a growth inhibition of 0.85%.
Molecule `CCn1c(=O)c2c3ccc(OC(C)=O)cc3[nH]c2c2ccc(OC(C)=O)cc21` has a growth inhibition of -30.5%.
`CC(C)(C)OC(=O)NC(Cc1ccc(OCc2ccccc2)cc1)C(=O)NC(CCCCNC(=O)OCc1ccccc1)C(=O)NC(CCCCNC(=O)OCc1ccccc1)C(=O)ON1C(=O)CCC1=O` (stereo not given) (Boc-Tyr(Bn)-Lys(Cbz)-Lys(Cbz)-OSu; configuration not given here) gave a growth inhibition of 2.95%.
In the case of `COc1cc(C(=O)O)c(I)c(OC)c1OC`, the growth inhibition is reported as -5.85%.
Work on `CCOC(=O)Cn1cnc2sc3c(c2c1=O)CCCC3` yielded a growth inhibition of 21.1%.
`O=C1NC(=O)C(c2ccc(Cl)c(Cl)c2)N1` (stereo not given) showed a growth inhibition of -10%.
Work on `CC1(C)OC2OC(CI)C3OC(C)(C)OC3C2O1` (stereo not given) yielded a growth inhibition of 2.8%.
With `CCCCCCCCCCCCCCCCCCNC(=O)Nc1ccc(OC)cc1OC` the growth inhibition was 37%.
In the case of `CC(C)CCCC(C)C1CCC2C3CC=C4CC(OC(=O)c5ccncc5)CCC4(C)C3CCC12C` (stereo not given), the growth inhibition is reported as -12.1%.
`Cc1cc2c(C)nn(Cc3ccccc3)c2c(C(=O)O)c1C` showed a growth inhibition of 7.05%.
For `COc1cc(CC2c3cccc(Oc4ccc(C)cc4)c3CCN2C)ccc1Oc1ccc(C)cc1` (stereo not given), the growth inhibition was 98.2% (active).
`O=C(CCC/C(CC(=O)c1ccc(Cl)cc1)=N\NC(=O)c1cc2ccccc2cc1O)Nc1cccc([N+](=O)[O-])c1` showed a growth inhibition of 47.2%.
`CCC(C(=O)OC)C1CCCCC1` (stereo not given) showed a growth inhibition of -27.8%.
For `COc1ccc(OC)c(N=Cc2cccs2)c1`, the growth inhibition was 5.95%.
`CO[C@H]1C[C@H]2[C@@H]3CCC4=CC(=O)CC[C@]4(C)[C@H]3CC[C@]2(C)[C@@]1(O)C(=O)CO` gave a growth inhibition of -9.25%.
With `N#C/C(=C\c1cccc(Cl)c1)C(=O)c1ccccc1` the growth inhibition was 11.3%.
For `Cc1ncc([N+](=O)[O-])n1CCSC(N)=O`, the growth inhibition was -13.6%.
`CC(=O)c1cc2c(cc1C)C(C)=C(C)C2(C)C` showed a growth inhibition of -2.35%.
For `OCCCC1CCN(CCO)CC1`, the growth inhibition was -27.5%.
For `CC1c2c(ccc3c2CCC=C3)CCC1CC1=CCCc2ccc3ccccc3c21` (stereo not given), the growth inhibition was -1.6%.
`O=S1(=O)CC2C3CC(Oc4ccccc4)C(C3)C2C1` (stereo not given) showed a growth inhibition of -6.35%.
`C1CCC(NCSC2=NCCS2)CC1` showed a growth inhibition of -4.7%.
Molecule `Cc1cc(C)c(Br)c(C)c1C` has a growth inhibition of 4.15%.
`Cc1ccc(-c2cc(=O)c3cc(C)c(C)c(C(=O)O)c3o2)cc1N` showed a growth inhibition of -3.55%.
Molecule `COC1OC(COS(=O)(=O)c2ccc(C)cc2)C(N(C)C(C)=O)C1OS(=O)(=O)c1ccc(C)cc1` (stereo not given) has a growth inhibition of -8.3%.
Molecule `CNC(=O)c1ccccc1N` has a growth inhibition of -6.95%.
Molecule `CCOC(=O)N/N=C(/OCC)c1ccccc1` has a growth inhibition of 2.7%.
Work on `CC1=CC(=O)C(=O)c2ccccc21` yielded a growth inhibition of -9.65%.
In the case of `CC(C)(C)c1onc2c1C(=O)c1ccccc1-2`, the growth inhibition is reported as -2.55%.
Molecule `COC12CC3C4CCC5CC(O)CCC5(C)C4CCC3(C)C1C(C)C1(CCC(C)CO1)O2` (stereo not given) has a growth inhibition of 8.7%.
Work on `CN1C(c2ccccc2)NC(=O)C12CCN(CCCC(=O)c1ccccc1)CC2` (stereo not given) yielded a growth inhibition of 39.7%.
Work on `CC(C)C1=C(Cc2ccccc2)C(=O)O/C1=C\c1ccc(O)c(Cl)c1` yielded a growth inhibition of -22.9%.
`CC12C(=O)NC(c3ccccc3)(c3ccccc31)C1C(=O)N(C(N)=O)C(=O)C12` (stereo not given) showed a growth inhibition of 7.35%.
`CCOC(=O)c1cnc(SC)nc1N` showed a growth inhibition of -8.1%.
In the case of `C/C(=N\NC(=O)CCCCC(=O)N/N=C(\C)c1ccc(C)cc1)c1ccc(C)cc1`, the growth inhibition is reported as -11.3%.
Molecule `O=[N+]([O-])c1ccc(N/N=C/c2ccc(CO)cc2)c([N+](=O)[O-])c1` has a growth inhibition of -5.65%.
